Sampled rows, rich in hits. Any-hit rate of the full collection: about 12%.
L major viab = Leishmania major promastigote growth inhibition; 9% of 200,000 active; Leishmania major promastigotes, resazurin fluorescence viability; inhibition, % at 10 µM; AID 1063; in the data active = inhibition above about 50%;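 also: promastigotes grown with compound for 44 hours at 28 °C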
WT yeast gro inh = growth inhibition of WT yeast, mitochondrial fusion screen; mitochondrial fusion phenotypic screen, WT strain; 2.1% of 190,000 active; inhibition, % at 10 µM; in the data active = inhibition above about 58%; tested in S. cerevisiae
CHOP inh = blocks CHOP induction under ER stress; 3.8% of 220,000 active; CHO-K1 CHOP-promoter luciferase, tunicamycin-induced, 15-18 h; inhibition, % at 10 µM;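 active = compounds that reduced the stress-induced luciferase reporter signal by more than about 70% of percent inhibition, limit read from the data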
Arbovirus inh = arbovirus infection inhibition. arbovirus infection cell-based antiviral screen. inhibition, % at 10 µM. 0.37% of 200,000 active; in the data active = inhibition above about 30%
Large screens that a line does not name were inactive.

Cc1cc(C)c2nc(NC(=O)[C@@H](NC(=O)c3cccc(S(=O)(=O)N4CCOCC4)c3)C(C)C)sc2c1	L major viab 96.7, CHOP inh 93.1
Oc1ccc(N=Nc2ccc3c(c2)OCCO3)c2ncccc12	none (no result: L major viab, WT yeast gro inh, Arbovirus inh)
O=C(NCCCN1CCOCC1)c1cc(Cl)ccc1[N+](=O)[O-]	none
O=C(c1ccncc1)N1CCN(c2ccc(F)cc2)CC1	none
COC(=O)C1CCN(C(=O)CCC2CCCCC2)CC1	none
CC(NC(=O)c1ccco1)c1cccc2ccccc12 (centres undefined)	none
COc1cc2c(C#N)c(N3CCc4ccccc4C3)nc(N)c2c(N)n1	L major viab 54 (no result: CHOP inh)
CC(C)CCNC(=O)c1nnc(Cc2ccc(Cl)cc2)o1	none
Cc1cc(N2C(=O)C3CCC(c4ccccc4)CC3C2=O)no1 (centres undefined)	none
Cc1cc(C)cc(NC(=O)CC23CC4CC(C2)CC(n2nnc(C)n2)(C4)C3)c1	none
N=c1n(CC(=O)c2cccc([N+](=O)[O-])c2)c2ccccc2n1Cc1ccccc1	L major viab 63
COc1ccc(C(=O)O/N=C(\N)Cc2ccc(Cl)c(Cl)c2)cc1OC	L major viab 81, WT yeast gro inh 94
CCN1CCN(CCCNC(=O)c2cc3sccc3n2CC)CC1	none
Cc1ccccc1C(=O)O/N=C/c1c(N2CCOCC2)n(C)c2ccccc12	L major viab 100
Cc1cccc(C(C)C)c1NC(=O)COC(=O)c1cccc(S(=O)(=O)N2CCc3ccccc3C2)c1	CHOP inh 85
N#Cc1nc(COc2ccccc2)oc1NCCN1CCOCC1	none
Cc1cc(S(=O)(=O)NCC(C)C)ccc1OCC(=O)NCC1CCCO1 (centres undefined)	L major viab 59
Cc1ccc(-n2cc(-c3ccccc3)c3c(NN4CCOCC4)ncnc32)cc1	L major viab 80.6
CCOc1ccc(S(=O)(=O)Oc2ccc3ccccc3c2)cc1	none
Cc1cc(=O)n(CC(=O)Nc2cc(Cl)ccc2C)c(C(C)C)n1	none
CCOc1ccc2nc(NC(=O)c3ccc(OCC4CCCO4)cc3)sc2c1 (centres undefined)	L major viab 86
O=C(Cn1cc2c(n1)CCCC2)NC1CCN(Cc2ccccc2)CC1	L major viab 72.0, CHOP inh 82.2
CCOC(=O)c1cc(-c2ccccc2)n(CCC(=O)O)c1C	none (no result: WT yeast gro inh)
Cc1ccc(OCC(=O)N2CCN(C(=O)CCC3CCCC3)CC2)cc1	none
Cc1noc(NS(=O)(=O)c2ccc(NC(=O)CSc3nnc4c(n3)[nH]c3ccccc34)cc2)c1C	L major viab 56.6
CC1(C)CC(=O)c2cnc(NC(=O)CCc3ccccc3)nc2C1	none
CCc1nnc(NC(=O)C(=O)NCCOC(=O)c2ccccc2)s1	none
COc1c2occc2c(OC)c2c(=O)cc(C(F)(F)C(F)(F)F)oc12	CHOP inh 83
CCc1ccccc1Nc1nc2ccccc2n1C(C)C	none
CCn1c2ccccc2c2cc(NC(=O)CSc3nnc(-c4cccc(C)c4)o3)ccc21	L major viab 92
CC(=O)Nc1ccc(C)c(NS(=O)(=O)c2cccc(C(F)(F)F)c2)c1	none (no result: L major viab, WT yeast gro inh, Arbovirus inh)
Cc1[nH]c2ccccc2c1/C=N/Nc1cccc(C(=O)O)c1	none (no result: L major viab, WT yeast gro inh, Arbovirus inh)
O=C(CSc1ccc2nnc(-c3ccc(F)cc3)n2n1)N1CCCc2ccccc21	none
CCc1c(C)sc(NC(=O)c2cc(-c3cc(OC)ccc3OC)on2)c1C#N	CHOP inh 86
CCOCCCNC(=O)c1c[nH]c2c(CC)cccc2c1=O	none
O=C(Cc1ccccc1)N/N=C/c1cc(Br)c(Br)o1	CHOP inh 76.1
CC(C)C1C(C#N)=C(N)Oc2n[nH]c(-c3cccs3)c21 (centres undefined)	none
Cc1ccc(Cl)cc1N1CCN(C(=O)C2CCN(S(C)(=O)=O)CC2)CC1	none
N#CC(c1ccc(O)cc1)N1CCOCC1 (centres undefined)	none
CCC(CC)C1C(C#N)=C(N)Oc2n[nH]c(C)c21 (centres undefined)	L major viab 99
Cn1c(/C=N/c2nc3ccccc3[nH]2)nc2ccccc21	L major viab 100
CCCCCOc1ccc(Cn2ccnc2)cc1[N+](=O)[O-]	none
COc1cc2c(cc1OC)CN(c1nc(CN3CCCC3)nc3sc(C)c(C)c13)CC2	CHOP inh 78
CC(=O)COc1cc(C)cc2oc(=O)cc(-c3ccccc3)c12	none
Cc1[nH]c2ccccc2c1C(O)CN1CCN(c2cccc(C(F)(F)F)c2)CC1 (centres undefined)	L major viab 60.2, CHOP inh 74.3
CS(=O)(=O)ON=C1CCN(S(=O)(=O)c2ccccc2)CC1	none
O=C1CSC(c2ccccn2)N1c1ccc(F)cc1F (centres undefined)	none
Cc1ccc(N2CCN(C(=O)c3ccccc3)CC2)c(C)c1	none
COC(=O)C1=C(C)NC(C)=C(C(=O)OC)C1c1cn(-c2ccccc2)nc1-c1ccco1	L major viab 64 (no result: WT yeast gro inh)
O=C(Nc1nnc(-c2cccnc2)o1)c1cccc(Cl)c1	L major viab 55
COc1ccc(C(=O)CSc2nnc(CN3CCCCC3)n2-c2ccc(F)cc2)cc1OC	L major viab 90
Cc1c(Br)cccc1NC(=O)c1sccc1-n1cccc1	none
CSc1ccccc1NC(=O)Nc1cccc(Cl)c1Cl	CHOP inh 88
Cc1nn(-c2cc(N(S(C)(=O)=O)S(C)(=O)=O)c(Cl)cc2Cl)c(=O)n1C	none
Cc1cc(C)c(OC2(c3ccccc3)OC(=O)c3ccccc32)c(C)c1 (centres undefined)	WT yeast gro inh 79
CC(C)N(C(=O)c1sc2cc([N+](=O)[O-])ccc2c1Cl)C(C)C	L major viab 97
Cc1cccc(C)c1OCCCCc1c(C)n[nH]c1C	CHOP inh 86
CCC1(C)Cc2c(sc3c2c(=O)n(C)c2nnc(SCC(=O)c4ccc(Cl)cc4)n32)CO1 (centres undefined)	none (no result: WT yeast gro inh, CHOP inh, Arbovirus inh)
COc1cc(OC)c(C2C3=C(CCCC3=O)Nc3nc4ccccc4n32)cc1OC (centres undefined)	L major viab 99
CCC(C)OC(=O)C1=C(C)OC23OC(N)=C(C#N)C12C(=O)c1ccccc13 (centres undefined)	L major viab 86
O=C(COc1ccc(Cl)cc1Cl)NC(=O)N1CCCCC1	none
COc1ccc(/C=C/CN2CCN(Cc3ccccc3)C(CCO)C2)cc1 (centres undefined)	none
C#CCNC(=O)C1=C[C@H](C2CCCCC2)[C@@H](CCCO)[C@H](OCC)O1	none
CN(C)c1ccc(/C=N/c2cc(-c3ccccc3)nn2-c2ccccc2)cc1	none
O=C(NC12CC3CC(CC(C3)C1)C2)C1CC(=O)N(c2ccc(Br)cc2)C1 (centres undefined)	CHOP inh 70
CCOc1ccc(C(=O)c2cc([N+](=O)[O-])ccc2Cl)cc1	CHOP inh 82
Cc1ccccc1NCC(=O)N/N=C/C(Br)=C/c1ccccc1	CHOP inh 94
Cn1c(-c2ccccc2)cnc1NCc1cc2c(cc1[N+](=O)[O-])OCO2	L major viab 87
CCN(CC)CCC(C)OC(c1ccccc1)c1ccccc1 (centres undefined)	L major viab 100
Cc1ccc(-c2nn(-c3ccccc3)cc2CNCc2ccccc2)cc1	L major viab 62
Cc1cc(C2N=C(N)Nc3nc4ccccc4n32)c(C)n1-c1ccccc1Cl (centres undefined)	none
COc1cc(/C=C2\SC(=S)NC2=O)ccc1OS(=O)(=O)c1ccccc1	L major viab 62.8, WT yeast gro inh 79.2
Cc1cccc(NC(=O)CSc2nc(N)cc(N)n2)c1	none
O=C1CC(SCc2nc3ccccc3[nH]2)C(=O)N1c1cccc(Cl)c1 (centres undefined)	none
COc1ccc(C=O)cc1OS(=O)(=O)c1ccccc1[N+](=O)[O-]	L major viab 90

Bioassay records as filed in PubChem BioAssay.
